HT1080 IDH1KD tx – HT-1080 IDH1 knockdown cell toxicity (counter line); HT-1080 IDH1 knockdown viability, ATP luminescence, 48 h; Potency, µM (doses to about 46.1 µM), inactives show top-dose activity, negative = toxicity, most hits filed as cytotoxic; hit rate 2% among 360,000;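 note: potency is the fitted concentration of half-maximal effect; 0% = DMSO wells and -100% = cell-free medium wells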
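CellTiter-Glo luminescence after 48 h compound exposure at 37 degrees C of IDH1-knockdown HT-1080 cells in 5% FBS RPMI. %Activity scaled between DMSO wells and cell-free media wells, with curves fitted and assigned curve classes.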
TDP1 cell noCPT – qHTS for Inhibitors of human tyrosyl-DNA phosphodiesterase 1 (TDP1): qHTS in cells in absence of CPT | DT40 Tdp1-/- hTDP1 cells, no CPT, ATP luminescence, 48 h | Potency, µM (titrated, usually from 46.2 µM), without a hit: at the top dose activity change, negative = growth inhibition, hits mostly inhibitors | hit rate 15% among 420,000 | AID 686978, 2013; note: potency is the fitted concentration of half-maximal effect; nearly all actives have a fitted effect of over 55% in size
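Growth of hTDP1-complemented DT40 Tdp1-knockout cells is measured by ATP luminescence after at least 48 hr compound exposure at 37 °C, with DMSO substituting for the 20 nM CPT used in the parallel screen.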
DT40 TDP1 CPT – DT40-hTDP1 cell growth loss with CPT | chicken DT40 Tdp1-/-;hTDP1 cells + 20 nM CPT, ATP luminescence, 48 h | Potency, µM (top dose mostly 46.2 µM), for the others: top-dose activity change, negative = growth inhibition, hits mostly inhibitors | hit rate 12% among 420,000; note: potency is the fitted concentration of half-maximal effect; nearly all actives have a fitted effect of over 55% in size
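Chicken DT40 Tdp1-/- cells stably complemented with human TDP1 were seeded at 400 cells/well in medium containing 20 nM camptothecin, exposed to pin-transferred compounds, and grown at 37 °C for at least 48 hr. Viability was read as ATP luminescence.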
ELG1 DNA repair – ELG1-dependent DNA repair inhibition. AID 504467. HEK293T ELG1-luciferase reporter, luminescence, 16 h; DNA damage induced by 5-fluorouridine. hit rate 2.3% among 330,000. Potency, µM (titrated, usually from 46.1 µM), for the others: top-dose activity change, negative = inhibition, hits mostly inhibitors; note: potency is the fitted concentration of half-maximal effect; nearly all actives have a fitted effect of over 55% in size
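Luminescence from the luciferase reporter, measured 30 min after ONE-Glo reagent at room temperature, was the read-out. Beforehand, 2,000 cells per well were exposed for 16 hr at 37 °C to 5-fluorouridine together with compound or vehicle.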
IL1B secr inh – inflammasome signaling inhibition, IL-1 beta readout; THP-1 LPS/ATP IL-1B secretion, AlphaLISA, 16 h; active compounds read low; activity change, % at 57.5 µM; hit rate 4.7% among 360,000; AID 743279; in the data active = activity change below about -50%; inconclusive = mostly about -30% to -49%
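THP-1 cells pretreated 1 hr with compounds (up to 57.5 uM final), then stimulated with LPS (250 ng/mL final) plus ATP (1.25 mM final); secreted IL-1B measured by AlphaLISA after 16 hr, decreased signal indicating inhibition.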
HT1080-NT tox – kills 2HG-producing HT-1080-NT fibrosarcoma cells | HT-1080-NT fibrosarcoma viability, CellTiter-Glo ATP luminescence, 48 h | Potency, µM (series often up to 46.1 µM), inactives show at the highest dose activity, negative = less viability, most hits filed as cytotoxic | hit rate 1.6% among 360,000;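 note: NT is the 2HG producing partner of a matched IDH1 knockdown line; potency is the fitted concentration of half-maximal effect; 0% = DMSO-treated cells and -100% = media-only wells without cells; nearly all actives have a fitted effect of over 55% in size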
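Viability of the 2HG-overproducing fibrosarcoma line after 48 hours of compound exposure at 37 degrees C was determined by luminescence with CellTiter-Glo, and concentration-effect curves were then fitted and categorized.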
Starred values were filed as active, the others as inactive; i = inactive; ? = inconclusive; · = no result given; ! = a repeat was not active; [ ] = another dose, or the depositor's remark. In the library only some 19% were active in any assay of this set; here they are far more common. Unless noted, calls come from the whole dose curve; as a rule, active = well fitted curve in the direction sought with a large enough effect; inconclusive = small, poorly fitted or top-dose-only effect, or another doubt; inactive = no such curve, though single readings can be large; an effect the other way counts as inactive or inconclusive. Unless noted, % is set by controls: 0 for no effect and ±100 for the full control effect.

SMILES | HT1080 IDH1KD tx | TDP1 cell noCPT | DT40 TDP1 CPT | ELG1 DNA repair | IL1B secr inh | HT1080-NT tox
O=C(Cn1c(-c2cccs2)cc2ccccc21)NCCCN1CCN(c2ccc(F)cc2)CC1 | · | 23.1µM* | 23.1µM* | · | · | ·
NS(=O)(=O)c1ccc(N=Nc2c(-c3ccccc3)[nH]n(-c3nc(-c4ccccc4)cs3)c2=O)cc1 | -7.3% | 3.26µM* | 9.2µM* | 5.17µM* | ? | -2.5%
CCN(Cc1ccc(O)cc1)CC1CCCN(CCc2cccc(F)c2)C1 (stereo unspecified) | ? | ? | 16.4µM* | ? | -16.8 | ?
CC(C)Cn1c(=O)c(C(=O)Nc2ccncc2)c(O)c2ccccc21 | 0.0% | 4.11µM* | 2.91µM* | · | 0.0 | -3.4%
CCOC(=O)Cc1ccc(NC(=O)N2CC(CC)Oc3ccccc32)cc1 (stereo unspecified) | · | ? | 16.4µM* | · | · | ·
CC1(C)Cc2c(sc3c2c(=N)n(Cc2ccco2)c(=O)n3Cc2ccc(F)cc2)CO1 | -14.3% | ? | ? | 18.4µM* | ? | ?
CSc1nc(C(=O)N2CCOc3ccc(CN4CCN(Cc5ccccn5)CC4)cc3C2)cs1 | · | -12.1% | 19.4%[9.04 µM] | · | · | ·
CCC(C)NCCC(=O)Nc1ccc(Cl)c(S(=O)(=O)Nc2ccc(Cl)cc2)c1 (stereo unspecified) | 14.6µM* | ? | ? | -1.7% | -51.0* | ?
COc1ccccc1NS(=O)(=O)c1cc(NC(=O)CCc2nc3ccccc3c(=O)[nH]2)ccc1C | -13.7% | ? | ? | 13µM* | 12.7 | -25.4%
CSCCC(=O)N1CCC(n2nccc2NC(=O)CCCc2ccccc2)CC1 | -10.4% | -25.9% | -18.8% | 22.0% | -0.5 | -0.6%
COc1ccc2[nH]c(=O)c(CN(c3ccccc3OC)S(=O)(=O)c3ccccc3)cc2c1 | -16.2% | 14.6µM* | 16.4µM* | ? | -25.6 | -15.3%
COc1cc(NC(=O)Cc2c(C(=O)O)c(C)cn2C)cc(OC)c1 | · | -11.1% | 7.6% | · | · | ·
Cc1ccc(CNC(=O)CCn2cc(-c3ccc(C)cc3)nc2CCN)cc1 | -14.1% | ? | ? | ? | ? | -17.5%
COc1ccc(-n2c(=O)cnc3cnc(N(C)C)nc32)cc1 | · | ? | 23.1µM* | · | · | ·
COCCCNc1oc(-c2ccccc2F)nc1C#N | 15.6% | -17.9% | ? | ? | -10.6 | 9.8%
CCOc1ccc(C2CC(c3cccc(Cl)c3)n3nc(N)nc3N2)cc1 (stereo unspecified) | 3.1% | 16.4µM* | 7.31µM* | 1.3% | -23.1 | 0.2%
O=C(NCc1ccccc1)c1cc(C2CCCN(S(=O)(=O)c3cccs3)C2)on1 (stereo unspecified) | 9.9% | ? | ? | · | -58.7* | 20.3%
O=C(NCC1CCCCC1)c1ccccc1[N+](=O)[O-] | -3.1% | -0.6% | ? | -13.8% | 31.5 | -0.2%
CC1Cc2ccccc2N1S(=O)(=O)c1cccc2nsnc12 (stereo unspecified) | -25.3% | ? | ? | -9.3% | 9.6 | 4.5%
COc1ccccc1Nc1nc2c(S(=O)(=O)c3ccc(C(C)C)cc3)nnn2c2ccsc12 | · | -4.7% | -3.8% | · | · | ·
COCCNc1nc(Nc2ccc(Cl)cc2F)c2sccc2n1 | -22.8% | 16.4µM* | 13µM* | · | -11.5 | -20.3%
Fc1ccccc1-n1ncc2c1ncn1nc(Cc3ccccc3)nc21 | · | -14.5% | 5.0% | · | · | ·
COc1ccc(C2CC(=O)c3cnc(N4CCN(Cc5ccccc5)CC4)nc3C2)cc1 (stereo unspecified) | -9.8% | 23.1µM* | ? | ? | -9.8 | -11.3%
COc1ccc(OC)c(NC(=O)c2[nH]c(C)c(C(C)=O)c2C)c1 | -3.9% | ? | -25.5% | ? | 69.9 | -4.4%
Cc1cc2ccccn2c1C(=O)c1ccccc1Br | ? | ? | 16.4µM* | -25.6% | 9.8 | ?
SMILES | HT1080 IDH1KD tx | TDP1 cell noCPT | DT40 TDP1 CPT | ELG1 DNA repair | IL1B secr inh | HT1080-NT tox
COc1cccc(N2CCN(C(=O)c3ccc4nc[nH]c4c3)CC2)c1 | 2.2% | 9.6% | -13.5% | 3.0% | 35.2 | -3.8%
CN(C)CCCNC(=O)c1ccc(Cl)c(S(=O)(=O)N2CCCCCC2)c1 | -19.0% | ? | 10.3µM* | 10.8% | 3.3 | -25.0%
Cc1ccc(COC(=O)c2cc(S(=O)(=O)N3CCOCC3)ccc2C)cc1 | -6.3% | ? | ? | 23.1µM* | -20.8 | -11.1%
O=C(/C=C/c1ccco1)c1ccc(NC(=O)C23CC4CC(CC(C4)C2)C3)cc1 | -0.4% | 14.6µM* | 20.6µM* | 22.6% | -19.9 | 1.0%
CC1CCCCN1CCNC(=O)c1ccc2c(c1)N(Cc1ccccc1)C(=O)c1ccccc1S2(=O)=O (stereo unspecified) | ? | ? | ? | -2.4% | -27.2 | ?
O=C(NCCc1csc(-c2ccccc2)n1)c1c(F)cccc1Cl | -7.0% | ? | 2.0% | 18.3µM* | -2.1 | -8.0%
COc1ccc(S(=O)(=O)n2c(CCN3CCOCC3)nc3ccccc32)cc1 | -18.2% | 20.6µM* | -27.8% | 16.0% | -20.1 | -8.8%
COc1ccccc1Nc1c2ccccc2nc2ccccc12 | ? | 16.4µM* | 16.4µM* | ? | -93.0* | 16.4µM*
O=C(NCCc1nc2ccccc2[nH]1)c1cc([N+](=O)[O-])cc([N+](=O)[O-])c1 | 2.1% | 2.5% | -6.9% | 0.2% | 27.3 | 1.1%
CCOC(=O)[C@]12CCCC=C1N(Cc1cccc3ccccc13)C(=O)[C@H](CC(=O)NCCCOC)C2 | 3.5% | ? | ? | · | 0.0 | 2.8%
CCn1c(-c2cc(-c3ccc(OC(C)C)cc3)nc3ccccc23)n[nH]c1=S | 14.7% | ? | ? | ? | 13.2 | -1.4%
COc1ccc(CCNC(=O)c2ccc(CS(=O)(=O)c3ccc(C)cc3)o2)cc1OC | -8.8% | 14.6µM*! | ? | 16.4µM* | 3.3 | 4.3%
COc1cc2c(NC3CCN(C)CC3)nc(N3CCCN(C)CC3)nc2cc1OCCOCCN1CCCC1 | · | 0.9% | -20.2% | · | · | ·
COc1ccc(/C=N/NC(=O)c2cc(OC)c(OC)c(OC)c2)cc1CN1CCc2cc(OC)c(OC)cc2C1C (stereo unspecified) | 13µM* | ? | ? | ? | 25.5 | ?
C#Cc1cccc(NC(=O)c2ccc3c(c2)C(=O)N(Cc2cccnc2)C3=O)c1 | 8.7% | 13.0% | -10.4% | 17.5% | i | -2.2%
COc1ccc(-c2cnc(C(O)c3ccc(C(C)(C)C)cc3)[nH]2)cc1 (stereo unspecified) | -8.9% | ? | ? | · | 0.0 | -16.6%
CC(=O)N1c2ccccc2CC1C(=O)N1CCN(c2ccccc2)CC1 (stereo unspecified) | · | -14.0% | -2.4% | · | · | ·
CC[n+]1c(-c2ccccc2)csc1Nc1c(C)n(C)n(-c2ccccc2)c1=O | 0.9% | -38.9% | ? | ? | 0.0 | -0.5%

Screens from PubChem.
